From PubChem BioAssay (NCI)
The panel holds about 83,000 compounds, 20% with a hit somewhere; the sample as a whole holds those more often.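 Negative percent growth values reflect cell death: -40 means 40% of the cells present at the start died, and -100 means all died.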 Values without a mark were called inactive. Activity calls are given as the source filed them. The calls were made as follows: active = growth percent below 10; inactive = the rest.

Tests used:
Test in all cases: NCI-60 one-dose screen, 48 h (100 = growth as untreated, 0 = no growth, -100 = all killed)
[1] = system: NCI-H460 lung; conditions: 10 µM unless noted
[2] = system: 786-0 renal; conditions: 10 µM unless noted
[3] = system: DU-145 prostate; conditions: 10 µM unless noted
[4] = system: MDA-MB-231 breast; conditions: 10 µM unless noted
[5] = system: SF-268 CNS; conditions: 10 µM unless noted
[6] = system: SF-539 CNS; conditions: 10 µM unless noted
[7] = system: HCT-15 colon; conditions: 10 µM
[8] = system: HT29 colon; conditions: 10 µM unless noted
[9] = system: SNB-19 CNS; conditions: 10 µM unless noted
[10] = system: UACC-62 melanoma; conditions: 10 µM unless noted
[11] = system: SK-MEL-28 melanoma; conditions: 10 µM unless noted
[12] = system: SN12C renal; conditions: 10 µM unless noted
[13] = system: UO-31 renal; conditions: 10 µM unless noted
[14] = system: TK-10 renal; conditions: 10 µM unless noted
[15] = system: T-47D breast; conditions: 10 µM unless noted
[16] = system: MDA-MB-435 melanoma; conditions: 10 µM unless noted
[17] = system: SW-620 colon; conditions: 10 µM unless noted
[18] = system: MCF7 breast; conditions: 10 µM unless noted
[19] = system: KM12 colon; conditions: 10 µM unless noted
[20] = system: HL-60(TB) leukemia; conditions: 10 µM unless noted

CNc1ccc(C(=O)CC(O)CCC(C)C2OC(=O)CC(O)CC(=O)CC(O)CC(O)CC(O)CC(O)CC3(O)CC(O)C(C(=O)OC)C(CC(O[C@@H]4O[C@H](C)[C@@H](O)[C@H](N)[C@@H]4O)/C=C/C=C/C=C/C=C/C=C/C=C/C=C/C2C)O3)cc1 (stereo partly specified)
growth [1]: 3.55% (active)
growth [2]: -20.1% (active)
growth [3]: -75.3% (active)
growth [4]: -0.509% (active)
growth [5]: -5.42% (active)
growth [6]: 72.4%
growth [7]: 41.8%
growth [8]: -21.2% (active)
growth [9]: 41.8%
growth [10]: 3.05% (active)
growth [11]: -89.1% (active)
growth [12]: -81.3% (active)
growth [13]: -58.6% (active)
growth [14]: -47.6% (active)
growth [15]: -2.05% (active)
growth [16]: -1.58% (active)
growth [17]: 37%
growth [18]: 8.58% (active)
growth [19]: 7.61% (active)

CO[C@@H]([CH2][Hg][S]C#N)[C@@H]([CH2][Hg][S]C#N)OC
growth [1]: 127%
growth [2]: 120%
growth [3]: 99.2%
growth [4]: 96.1%
growth [5]: 100%
growth [6]: 125%
growth [8]: 79.4%
growth [9]: 100%
growth [10]: 88.9%
growth [11]: 104%
growth [12]: 98.2%
growth [13]: 94.6%
growth [20]: 62.9%
growth [15]: 116%
growth [16]: 98.7%
growth [17]: 22.3%
growth [18]: 31%
growth [19]: 107%

C/C(=N/OC(=O)N(C)C)c1cc(Cl)ccc1Cl
growth [1]: 105%
growth [2]: 97.8%
growth [3]: 105%
growth [4]: 111%
growth [5]: 99.4%
growth [6]: 103%
growth [7]: 100%
growth [8]: 100%
growth [9]: 101%
growth [10]: 108%
growth [11]: 113%
growth [12]: 103%
growth [13]: 77.4%
growth [14]: 97.7%
growth [20]: 95.1%
growth [15]: 96.7%
growth [16]: 99.2%
growth [17]: 101%
growth [18]: 97.8%
growth [19]: 106%

O=C(O)CC(Br)C(=O)CBr (stereo unspecified)
growth [1]: 108%
growth [2]: 99.1%
growth [3]: 111%
growth [4]: 98.2%
growth [5]: 106%
growth [6]: 95.3%
growth [7]: 93.5%
growth [8]: 109%
growth [9]: 104%
growth [10]: 102%
growth [11]: 102%
growth [12]: 107%
growth [13]: 86.1%
growth [14]: 98.9%
growth [20]: 105%
growth [15]: 103%
growth [16]: 108%
growth [17]: 103%
growth [18]: 86.3%
growth [19]: 111%

CC(C)CCC[C@@H](C)[C@H]1CC[C@H]2[C@@H]3CC=C4C[C@@H](OC(=O)Cc5ccc(N(CCCl)CCCl)cc5)CC[C@]4(C)[C@H]3CC[C@]12C
growth [1]: 97.8%
growth [2]: 96.7%
growth [3]: 116%
growth [4]: 101%
growth [5]: 108%
growth [6]: 94.1%
growth [7]: 108%
growth [8]: 107%
growth [9]: 107%
growth [10]: 94.4%
growth [11]: 111%
growth [12]: 99.9%
growth [13]: 90%
growth [20]: 86.9%
growth [15]: 106%
growth [16]: 113%
growth [17]: 109%
growth [18]: 99%
growth [19]: 109%

O=C(NCCNC(=O)c1ccc([As](O)O)cc1)c1ccc([As](O)O)cc1
growth [1]: 99.7%
growth [2]: 114%
growth [3]: 103%
growth [4]: 106%
growth [5]: 103%
growth [6]: 102%
growth [7]: 107%
growth [8]: 112%
growth [9]: 106%
growth [10]: 99.7%
growth [11]: 111%
growth [12]: 113%
growth [13]: 96.8%
growth [14]: 111%
growth [20]: 105%
growth [15]: 100%
growth [16]: 104%
growth [17]: 94.7%
growth [18]: 99.7%
growth [19]: 99.8%

CCC(C)/C=C(C)/C=C/C(=O)c1c(O)c(-c2ccc(O)cc2)c[nH]c1=O (stereo unspecified)
growth [1]: 31.6%
growth [2]: 49.7%
growth [3]: 24.8%
growth [4]: 70%
growth [5]: 33.3%
growth [6]: 61.7%
growth [7]: 38.8%
growth [8]: 14.3%
growth [9]: 59%
growth [10]: 48.8%
growth [11]: 91%
growth [12]: 60.5%
growth [13]: 35%
growth [14]: 27.3%
growth [20]: 36%
growth [15]: 48.6%
growth [16]: 24.2%
growth [17]: 39.6%
growth [18]: 18.6%
growth [19]: 40.6%
